# Compound activity from PubChem.
# SUMO Mot1 rescue – inhibitors of SUMOylation pathway: yeast Mot1-301 growth rescue; S. cerevisiae Mot1-301 growth rescue, ATP luminescence, 38.5C; percent above DMSO median, 100 means doubled; growth rescue, % at 18.8 µM; 320,000 compounds, 1% hits; AID 2716;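 active = every valid replicate shows activation above 250% relative to neutral control wells; inactive = the rest, any valid replicate at or below 250%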;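 also: OY570 slx delta 5 strain wells were the positive control but not used for scaling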
# Casp6 inh – inhibitors of human caspase-6; purified caspase-6, Z-VEID-R110 cleavage fluorescence; inhibition, % at 12.5 µM; 350,000 compounds, 0.53% hits; AID 686996;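 active = mean inhibition across replicates at least about 35%, with every replicate also reaching that limit, limit read from the data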;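 also: 0% = median of neutral control wells and 100% = no fluorescence left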
# Target sequence (P55212 24-179 limits assumed): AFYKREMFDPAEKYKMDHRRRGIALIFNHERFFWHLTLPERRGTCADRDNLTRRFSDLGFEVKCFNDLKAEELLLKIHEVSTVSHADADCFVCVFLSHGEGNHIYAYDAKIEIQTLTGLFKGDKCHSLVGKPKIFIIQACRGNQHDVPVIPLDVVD
# Target sequence (P55212 194-293 limits assumed): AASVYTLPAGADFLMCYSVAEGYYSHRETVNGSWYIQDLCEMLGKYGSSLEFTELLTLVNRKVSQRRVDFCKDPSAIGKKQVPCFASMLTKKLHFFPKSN
# Glyco luc inh – N-linked glycosylation inhibition | 360,000 compounds, 0.23% hits | D54 ERlucT glycosylation luciferase reporter, 24 h; percent of 100 nM tunicamycin response | reporter increase, % at 12.5 µM | AID 588692;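 active = mean luciferase reporter signal, scaled so untreated is 0 and the glycosylation-blocking control 100, at or above a set limit in every replicate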;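 also: luciferase carries N-glycosylation sites so blocking glycosylation raises the light; 0% = median of neutral control wells and 100% = median of 100 nM tunicamycin wells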
# NSD2 HMT inh – inhibitors of human histone methyltransferase NSD2; NSD2 peptide methylation, AlphaScreen, 120 min; inhibition, % at 12.5 µM; O96028; 310,000 compounds, 0.54% hits; in the data active = inhibition above about 50%
# ALR H2O2 inh – inhibitors of human sulfhydryl oxidase ALR | AID 485317 | inhibition, % (no concentration beside the values) | P55789 | 290,000 compounds, 3.8% hits | purified ALR, DTT oxidation, H2O2 HRP-luminol luminescence;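 active = mean replicate inhibition above about 79%, with every replicate also reaching it, limit read from the data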
# Target sequence (P55789 whole entry, looked up): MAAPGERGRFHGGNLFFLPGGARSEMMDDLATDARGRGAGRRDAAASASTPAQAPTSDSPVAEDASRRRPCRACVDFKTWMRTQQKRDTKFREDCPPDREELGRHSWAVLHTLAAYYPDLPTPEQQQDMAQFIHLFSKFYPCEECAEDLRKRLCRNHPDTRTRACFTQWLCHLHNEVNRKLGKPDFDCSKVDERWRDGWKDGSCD
# CDK5 inh – blocks human CDK5/p35 kinase activity. Q00535+Q15078. AID 488839. inhibition, % at 10 µM. Recombinant CDK5/p35, ADP-Glo luminescence, 60 min. 330,000 compounds, 0.01% hits;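 active = highest replicate inhibition of at least 50% and at least 75% of replicates reaching 50%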;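 also: plate controls were DMSO neutral control for no effect and GW8510 at 10 µM for full effect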
# An asterisk follows results filed as active; · = no result shown. This is a sample that favours compounds with a hit; in the whole collection about 3.9% have one here.
SMILES,SUMO Mot1 rescue,Casp6 inh,Glyco luc inh,NSD2 HMT inh,ALR H2O2 inh,CDK5 inh
COc1ccc(/C=C2/SC(=S)N(NS(=O)(=O)c3ccc(C)cc3)C2=O)cc1,-1,18,0,41,·,-1
O=c1c2ccccc2ncn1-c1cccc(Cl)c1,6,·,1,-1,-8,0
Cc1c(C(=O)NNC(=S)Nc2cccc(Cl)c2)nnn1-c1ccccc1,15,·,1,-1,91*,3
N#C/C(=C/c1cccn1-c1cccc(C(=O)O)c1)c1ccc(F)cc1,·,70*,1,24,·,0
O=S(=O)(c1ccc(F)cc1)N1CCN(c2ncccn2)CC1,-1,-2,0,2,-8,-3
CCC(=O)NC(C)C(c1cccs1)N1CCN(c2ccccc2)CC1 (stereo unspecified),-19,2,1,·,99*,1
COc1ccc2c3c(n(C)c2c1)[C@H](CO)N(C(=O)Cc1ccccn1)CC31CCN(CC2CCCC2)CC1,·,-1,·,·,·,·
C[C@@H]1CN([C@H](C)CO)C(=O)Cc2cc(NS(=O)(=O)c3ccc(Cl)cc3)ccc2O[C@H]1CN(C)C(=O)Nc1ccccc1,·,-2,·,·,·,·
CCc1cccc(NC(=O)O[C@H]2[C@H](OC(=O)Nc3ccc4c(c3)OCO4)[C@@H](OC(=O)Nc3ccc4c(c3)OCO4)[C@@H](OC)O[C@@H]2CO)c1,·,0,·,·,·,·
CCOC(=O)N1CCN(CC(O)c2ccc3c(c2)CCN3)CC1 (stereo unspecified),-16,-1,-2,-10,82*,-1
CCC(C)NC(=O)C1CCN(S(=O)(=O)c2ccc3nc4c(c(C(=O)O)c3c2)CCCCC4)CC1 (stereo unspecified),-12,0,-2,-2,11,-9
CN(C)c1ccc(C(=O)Nc2nnc(C3=COCCO3)o2)cc1,5,3,2,0,0,0
C/C(=N\NC(=O)CSc1nnc(C)s1)c1ccc(O)cc1,-14,-8,0,-1,99*,0
COC(=O)C[C@H]1C[C@@H]2c3cc(NC(=O)Nc4ccccc4)ccc3O[C@@H]2[C@H](CO)O1,·,-1,·,·,·,·
CCCn1c(NCc2cc(OC)ccc2OC)nc2ccccc21,7,·,-1,9,89*,1
Cc1cc(NCCN2CCOCC2)c2ccc3ccccc3c2n1,1,-7,38*,4,-21,1
Cc1ccc(-c2nc(CSCC(=O)N3CCN(c4ccccn4)CC3)c(C)o2)cc1,41,3,-1,·,99*,0
CC(C)CN(C(=O)CCC(=O)OCC(=O)N(C)c1ccccc1)c1c(N)n(CC(C)C)c(=O)[nH]c1=O,515*,-1,0,1,1,0
COc1ccccc1-c1cn(CC[C@@H]2CC[C@@H](NC(=O)Cc3ccccn3)[C@@H](CO)O2)nn1,·,0,·,·,·,·
COc1ccc(/C=N/NC(=O)Cn2nnc3ccccc32)cc1OC,27,-1,1,0,-8,-1
CN(C)c1ccc(CN(C(=O)c2ccc(Cl)c([N+](=O)[O-])c2)C2CCS(=O)(=O)C2)cc1 (stereo unspecified),341*,0,1,3,30,0
O=C(/C=C/c1cccc([N+](=O)[O-])c1)Nc1ccc(NC(=O)c2cccs2)cc1,474*,·,-2,-1,·,0
CCC(C)c1c(O)nc(SCc2ccccc2)[nH]c1=O (stereo unspecified),1,·,0,1,99*,0
Cc1ccc(NCc2nnc(SCC(=O)OC3CCCCC3)o2)c(C)c1,-17,·,1,1,98*,0
Cc1cccc(OCC(=O)N/N=C/c2sc(=O)n(Cc3cccc(C(=O)O)c3)c2Cl)c1,-4,0,2,-1,15,1
SMILES,SUMO Mot1 rescue,Casp6 inh,Glyco luc inh,NSD2 HMT inh,ALR H2O2 inh,CDK5 inh
CC(C)NC(=O)Nc1cccc2c1O[C@@H](CN(C)S(C)(=O)=O)[C@@H](C)CN([C@@H](C)CO)C2=O,·,6,·,·,·,·
Cc1onc(-c2ccccc2Cl)c1C(=O)NC1CCS(=O)(=O)C1 (stereo unspecified),-14,-1,3,·,96*,-1
O=C1NN(c2cccc(Br)c2)C(=O)/C1=C\c1ccccc1,31,8,3,3,89*,-5
N#C/C(=C/C=C/c1ccccc1)C(=O)Nc1ccccc1,-3,1,2,5,-3,-2
COc1cccc(N2CCN(C(=O)CCC(=O)N3CCOc4ccc(C)cc43)CC2)c1,12,-1,2,·,89*,-4
COc1ccc2c3c(n(C)c2c1)[C@@H](CO)N(CC1CCCC1)CC31CCN(C(=O)Nc2ccccc2)CC1,·,-8,·,·,·,·
COc1ccc(-n2c(SCC(N)=O)nc3sc4c(c3c2=O)CCN(C)C4)cc1,-7,·,2,10,-6,1
C[C@H](CO)N1C[C@H](C)[C@@H](CN(C)C(=O)Cc2cccnc2)Oc2cc(C3=CCCCC3)ccc2S1(=O)=O,·,-3,·,·,·,·
C[C@@H]1CCCCO[C@@H](CN(C)C(=O)CCCN(C)C)[C@H](C)CN([C@@H](C)CO)C(=O)c2cc(NC(=O)CCC(F)(F)F)ccc2O1,·,0,·,·,·,·
CCNC(=O)C[C@H]1CC[C@@H]2[C@@H](COc3ccc(NC(=O)Nc4ccccc4OC)cc3C(=O)N2C)O1,·,0,·,·,·,·
O=C(CSc1nc2ccccc2s1)N1c2ccccc2Sc2ccccc21,-15,·,-6,11,-5,1
CCN(c1ccc(OC)cc1)S(=O)(=O)c1csc(C(N)=O)c1,275*,-4,1,-2,0,-2
COc1cc(NCc2ccccc2)c2ncn(C(C)C)c2c1,2,1,-1,·,98*,2
CCCNC(=O)C[C@@H]1C[C@@H]2c3cc(NS(=O)(=O)c4cccc(OC)c4)ccc3O[C@@H]2[C@H](CO)O1,·,2,·,·,·,·
COc1cc(C2N(c3ccccc3)CCN2c2ccccc2)ccc1OC(C)=O,-15,·,3,4,94*,2
COc1ccc(NC(=O)N(C)C[C@@H]2Oc3ccc(NC(=O)Cc4ccccc4)cc3C(=O)N([C@H](C)CO)C[C@@H]2C)cc1,·,0,·,·,·,·
CCN(CC)c1ccc(/C=N/Nc2nc(C)cc(C)n2)cc1,18,-3,-1,10,98*,·
C[C@@H](NC(=O)C[C@@H]1C[C@@H]2c3cc(NC(=O)C4CCC4)ccc3O[C@@H]2[C@H](CO)O1)c1ccccc1,·,1,·,·,·,·
COc1ccc(N2C(=O)CS(=O)C(c3ccccc3)C2=O)cc1 (stereo unspecified),-41,1,2,1,98*,1
O=C(NCC(c1cccnc1)N1CCN(c2ccccc2)CC1)OCc1ccccc1 (stereo unspecified),41,·,-1,4,76*,0
Cc1cc(=O)[nH]c(SCC(=O)Nc2nc(-c3ccccc3)cs2)n1,206,·,2,·,99*,-2
C[C@H](CO)N1C[C@H](C)[C@@H](CN(C)C(=O)Nc2ccc3c(c2)OCO3)Oc2c(NC(=O)C3CCOCC3)cccc2C1=O,·,-3,·,·,·,·
CC(=O)NCCCc1c[nH]c2ccc(Cl)cc12,-16,·,0,2,98*,1
COc1ccc(C2NC(=O)c3sc(=S)n(-c4ccccc4)c3N2)cc1 (stereo unspecified),0,·,0,1,64,0
